# Results reported in the supplement of paper PMC6089552.
# Hit rate of the full screen: of about 3,200 compounds, about 300 (9.4%) showed activity. Many of the other results were omitted from the sample, so actives are more common in it than they were. Unmarked numbers belong to inactive results.
# Tested on: A673/TR/shEF
# Experiment: cell viability (LOESS-normalised, relative to median of negative controls) (log2 ratio); higher = more viable cells (less compound effect), active = hit call of the paper (over 3 MAD below the median)
# Conditions: treatment time: 72 h
# Method in brief: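 A673/TR/shEF Ewing sarcoma cells (1,500 per well, 384-well plates) were grown with or without doxycycline to induce EWS-FLI1 shRNA knockdown, starting 24 h before compounds. Library compounds at two or more concentrations, with DMSO controls, were added for three days. Cell viability was read by CellTiter-Glo luminescence on an Envision reader, then LOESS-corrected per plate, divided by the median of negative controls and log2-transformed. Hits were wells at least three median absolute deviations from the median of all screened wells.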
# [1] = 0.25 µM, library screen: screen1, EWS-FLI1 expression: high (no doxycycline)
# [2] = 0.25 µM, library screen: screen1, EWS-FLI1 expression: low (doxycycline-induced shRNA knockdown)
# [3] = 2.5 µM, library screen: screen1, EWS-FLI1 expression: high (no doxycycline)
# [4] = 2.5 µM, library screen: screen1, EWS-FLI1 expression: low (doxycycline-induced shRNA knockdown)
# [5] = 0.25 µM, library screen: screen2, EWS-FLI1 expression: high (no doxycycline)
# [6] = 0.25 µM, library screen: screen2, EWS-FLI1 expression: low (doxycycline-induced shRNA knockdown)
# [7] = 2.5 µM, library screen: screen2, EWS-FLI1 expression: high (no doxycycline)
# [8] = 2.5 µM, library screen: screen2, EWS-FLI1 expression: low (doxycycline-induced shRNA knockdown)
structure (smiles),measurement,setting,value
N[C@@H](C=O)[C@@H](O)[C@H](O)[C@H](O)CO,cell viability (log2),[1],0.0986
same,cell viability (log2),[2],0.0199
same,cell viability (log2),[3],0.192
same,cell viability (log2),[4],0.145
CN(C)CC/C=C1\c2ccccc2COc2ccccc21,cell viability (log2),[1],0.126
same,cell viability (log2),[2],0.129
same,cell viability (log2),[5],0.0848
same,cell viability (log2),[6],0.0467
same,cell viability (log2),[3],0.131
same,cell viability (log2),[4],0.118
same,cell viability (log2),[7],0.142
same,cell viability (log2),[8],0.121
CN(C)CCC=C1c2ccccc2C=Cc2ccccc21,cell viability (log2),[1],0.131
same,cell viability (log2),[2],0.0615
same,cell viability (log2),[5],0.206
same,cell viability (log2),[6],0.141
same,cell viability (log2),[3],0.117
same,cell viability (log2),[4],0.104
same,cell viability (log2),[7],0.126
same,cell viability (log2),[8],0.0683
CN(C)CCC=C1c2ccccc2CCc2ccccc21,cell viability (log2),[1],0.0816
same,cell viability (log2),[2],0.086
same,cell viability (log2),[5],-0.148 (active)
same,cell viability (log2),[6],0.138
same,cell viability (log2),[3],0.144
same,cell viability (log2),[4],0.0763
same,cell viability (log2),[7],0.0454
same,cell viability (log2),[8],0.0908
COc1c(C2COc3cc4c(cc3C2=O)CC(O)C(C)(C)O4)ccc2c1CCC(C)(C)O2 (stereo not given),cell viability (log2),[1],0.0719
same,cell viability (log2),[2],0.0278
same,cell viability (log2),[3],0.0883
same,cell viability (log2),[4],0.0229
CNC(=O)CN(CCN(CCN(CC(=O)[O-])CC(=O)NC)CC(=O)[O-])CC(=O)[O-].O.[Gd+3],cell viability (log2),"0.103 µM, library screen: screen3, EWS-FLI1 expression: high (no doxycycline)",0.106
same,cell viability (log2),"0.103 µM, library screen: screen3, EWS-FLI1 expression: low (doxycycline-induced shRNA knockdown)",-0.0293
same,cell viability (log2),"0.308 µM, library screen: screen3, EWS-FLI1 expression: high (no doxycycline)",0.00861
same,cell viability (log2),"0.308 µM, library screen: screen3, EWS-FLI1 expression: low (doxycycline-induced shRNA knockdown)",0.114
same,cell viability (log2),"0.926 µM, library screen: screen3, EWS-FLI1 expression: high (no doxycycline)",0.0946
same,cell viability (log2),"0.926 µM, library screen: screen3, EWS-FLI1 expression: low (doxycycline-induced shRNA knockdown)",0.0839
same,cell viability (log2),"2.8 µM, library screen: screen3, EWS-FLI1 expression: high (no doxycycline)",0.127
same,cell viability (log2),"2.8 µM, library screen: screen3, EWS-FLI1 expression: low (doxycycline-induced shRNA knockdown)",0.127
same,cell viability (log2),"8.3 µM, library screen: screen3, EWS-FLI1 expression: high (no doxycycline)",0.0841
same,cell viability (log2),"8.3 µM, library screen: screen3, EWS-FLI1 expression: low (doxycycline-induced shRNA knockdown)",0.116
same,cell viability (log2),"25 µM, library screen: screen3, EWS-FLI1 expression: high (no doxycycline)",0.0924
same,cell viability (log2),"25 µM, library screen: screen3, EWS-FLI1 expression: low (doxycycline-induced shRNA knockdown)",0.134
C=C1[C@@H]([C@@]2(C)C=CC(=O)C(C)(C)[C@@H]2CC(=O)OC)CC[C@@]2(C)C(c3ccoc3)OC(=O)[C@H]3O[C@]132 (stereo not given in full),cell viability (log2),[1],0.109
same,cell viability (log2),[2],0.0181
same,cell viability (log2),[3],0.0641
same,cell viability (log2),[4],0.0727
CC(=O)O[C@@H]1CC2C(C)(C)[C@H](O)C[C@H](O)[C@]2(C)C2CC[C@@]3(C)[C@H](c4ccoc4)OC(=O)[C@H]4O[C@]43[C@@]21C (stereo not given in full),cell viability (log2),[1],0.0571
same,cell viability (log2),[2],0.106
same,cell viability (log2),[3],0.13
same,cell viability (log2),[4],0.11
CO[C@H]1C=C[C@@]23c4cc5c(cc4CN(C[C@@H]2O)[C@H]3C1)OCO5,cell viability (log2),[1],0.0568
same,cell viability (log2),[2],0.0269
same,cell viability (log2),[3],-0.415 (active)
same,cell viability (log2),[4],-0.623 (active)
O[C@H]1[C@H]2c3cc4c(cc3CN3CCC(=C[C@@H]1O)[C@H]23)OCO4,cell viability (log2),[1],0.0121
same,cell viability (log2),[2],0.0722
same,cell viability (log2),[3],0.0564
same,cell viability (log2),[4],-0.019
